Screens: PubChem, National Center for Advancing Translational Sciences (NCATS)
TGFb SMAD3 inh – TGF-b pathway inhibition | Potency, µM (highest dose often 46.1 µM), for the others: top-dose activity, negative = inhibition, most hits filed as inhibitors | HepG2 CAGA-GFP TGF-b/SMAD3 reporter, GFP fluorescence, 18 h; TGF-beta stimulated, 500 pg/mL final | AID 588855 | 1.2% of 410,000 active; note: potency is the fitted concentration of half-maximal effect; % is set by controls: 0 for no effect and ±100 for the full control effect; nearly all actives have a fitted effect of over 65% in size
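Per well, imaged GFP fluorescence of HEPG2 CAGA-GFP cells gives the signal; cells get compound, then TGF-beta (500 pg/mL final), 18 h at 37 degrees C; %Activity versus -TGF-beta and +DMSO controls.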
ATXN viability – viability counter-screen for ATXN expression inhibitors; AID 651635; Potency, µM (highest dose often 56.7 µM), hits mostly cytotoxic; S2 cells (HEK-293 line with an ATXN2-luciferase reporter) viability, CellTiter-Fluor protease fluorescence, 24 h; 0.49% of 400,000 active; note: potency is the fitted concentration of half-maximal effect; nearly all actives have a fitted effect of over 40% in size
HepG2 tox – kills HepG2 cells in TGF-b inhibitor counter-screen | HepG2 CAGA-GFP viability, ATP luminescence, 18 h | Potency, µM (series often up to 46.1 µM), for the others: at the highest dose activity change, negative = cytotoxicity, actives largely listed as cytotoxic | 0.76% of 410,000 active | AID 588856; note: potency is the fitted concentration of half-maximal effect
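HepG2 CAGA-GFP cells (1000/well, DMEM with 1% FBS) received compound, then TGF-beta at 500 pg/mL final, and were incubated 18 hours at 37 degrees C. Viability was read by CellTiter-Glo luminescence. Media-only wells were set as complete cell-killing and DMSO as no toxicity.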
IL-1B inflam inh – blocks inflammasome-driven IL-1 beta release; activity change, % at 57.5 µM; AID 743279; 4.7% of 360,000 active; THP-1 LPS/ATP IL-1B secretion, AlphaLISA, 16 h; hits give low values; in the data active = activity change below about -50%; inconclusive = mostly about -30% to -49%; note: % is set by controls: 0 for no effect and ±100 for the full control effect
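Secreted IL-1B measured by AlphaLISA bead assay after 16 h compound exposure of THP-1 cells; compounds (final up to 57.5 uM) added 1 h before LPS (250 ng/mL) and ATP (1.25 mM) stimulation; lower signal means less secretion.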
ATXN2 expr inh – inhibitors of ATXN2 expression | Potency, µM (doses to about 57 µM), for inactives: at the highest dose activity change, negative = inhibition, most hits filed as inhibitors | 0.72% of 360,000 active | HEK-293 ATXN2-luciferase reporter, luminescence, 24 h; note: potency is the fitted concentration of half-maximal effect; % is set by controls: 0 for no effect and ±100 for the full control effect; nearly all actives have a fitted effect of over 55% in size
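ATXN2-luciferase reporter cells (luciferase flanked by upstream and downstream ATXN2 gene portions) were treated 24 h at 37 °C with compounds at up to 57 uM. SteadyGlo luminescence gave expression; GF-AFC fluorescence gave viability.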
Numbers without * were called inactive; [ ] = dose if it differs, or a comment. Sampled rows, rich in hits. Any-hit rate of the full collection: about 5.7%. Unless noted, calls come from the whole dose curve; as a rule, active = well fitted curve in the direction sought with a large enough effect; inconclusive = small, poorly fitted or top-dose-only effect, or another doubt; inactive = no such curve, though single readings can be large; an effect the other way counts as inactive or inconclusive.

What do the screens show for `O=C(O)CSCC(=O)Nc1cc(C(F)(F)F)ccc1Cl`?
TGFb SMAD3 inh: -18.3%; ATXN viability: inactive; HepG2 tox: -6.3%; IL-1B inflam inh: -6.2; ATXN2 expr inh: 5.2%

What do the screens show for `Cc1ccc(C)c(CN2CCCN(CC(=O)Nc3ccc(C)c(C)c3)S2(=O)=O)c1`?
TGFb SMAD3 inh: inconclusive; HepG2 tox: -27.7%

Results for Cc1ccc(C2=Nc3ccc(Br)cc3C(c3ccncc3)=NN2)cc1 ?
TGFb SMAD3 inh: 3.0%; ATXN viability: inactive; HepG2 tox: 3.9%; IL-1B inflam inh: -148.8*

What do the screens show for `CC(CCc1ccccc1)NC(=O)COC(=O)c1cc(NS(=O)(=O)c2ccc(Cl)c([N+](=O)[O-])c2)ccc1O` (stereo unspecified)?
TGFb SMAD3 inh: inconclusive; ATXN viability: inactive; HepG2 tox: -51.9%; IL-1B inflam inh: -97.7*; ATXN2 expr inh: 0.6%

How did O=c1c2ccccc2nc(/C=C/c2ccc(Cl)cc2)n1CCO do in these assays?
TGFb SMAD3 inh: -23.0%; ATXN viability: inactive; HepG2 tox: -2.6%; IL-1B inflam inh: -73.5*; ATXN2 expr inh: -0.9%

What do the screens show for `CCSc1ncc(Cl)c(C(=O)Nc2ccc(S(N)(=O)=O)cc2)n1`?
TGFb SMAD3 inh: -11.8%; ATXN viability: inactive; HepG2 tox: -13.9%; IL-1B inflam inh: -59.4*; ATXN2 expr inh: -25.7%

Results for CCCCCCNC(=O)c1cn(CC)c2cc(N3CCN(C)CC3)c(F)cc2c1=O ?
TGFb SMAD3 inh: inconclusive; ATXN viability: inconclusive; HepG2 tox: 12.6µM*; IL-1B inflam inh: -55.0*; ATXN2 expr inh: inconclusive

How did COCCNC(=O)c1ccccc1NC(=O)c1nsc2ccccc12 do in these assays?
TGFb SMAD3 inh: inconclusive; ATXN viability: inactive; HepG2 tox: -33.6%; ATXN2 expr inh: 15.5%

What do the screens show for `COc1ccccc1-n1c(SCC(=O)Nc2ccccc2F)nc2[nH]ncc2c1=O`?
TGFb SMAD3 inh: 5.1%; ATXN viability: inactive; HepG2 tox: -13.8%; IL-1B inflam inh: -8.5; ATXN2 expr inh: 1.6%

How did O=c1c(=O)n(-c2ccc(F)c(F)c2)ccn1Cc1ccc(F)cc1Cl do in these assays?
TGFb SMAD3 inh: -3.4%; HepG2 tox: 1.5%

How did Cc1cc(C)nc(Nc2nc(C(N)Cc3ccc(Cl)cc3)cs2)n1 (stereo unspecified) do in these assays?
TGFb SMAD3 inh: 15.8µM*; ATXN viability: inconclusive; HepG2 tox: -95.2%; IL-1B inflam inh: inconclusive; ATXN2 expr inh: inconclusive

How did C[C@@H]1C[C@H]2[C@@H]3CCC4=CC(=O)C=C[C@]4(C)[C@@]3(F)[C@@H](O)C[C@]2(C)[C@@]1(O)C(=O)COC(=O)c1ccncc1 do in these assays?
ATXN viability: inactive; ATXN2 expr inh: -2.4%

How did COc1ccc(NC(=O)/C(C#N)=C/c2ccc(C)o2)cc1 do in these assays?
TGFb SMAD3 inh: 5.1%; ATXN viability: inactive; HepG2 tox: -16.3%; ATXN2 expr inh: 62.0%

How did CCc1cnc2c(c1SCC(=O)Nc1ccc(Cl)cc1)c(=O)n(C)c(=O)n2C do in these assays?
TGFb SMAD3 inh: 13.0%; ATXN viability: inactive; HepG2 tox: 1.4%; ATXN2 expr inh: 9.6%

What do the screens show for `Cc1cc(C(=O)CCl)c(C)n1-c1cccc(S(=O)(=O)N2CCOCC2)c1`?
TGFb SMAD3 inh: inconclusive; HepG2 tox: -108.8%; IL-1B inflam inh: -102.3*; ATXN2 expr inh: -18.4%[11.3 µM]

How did CC(C)c1ccc(CN(C(=O)c2ccco2)C2CCS(=O)(=O)C2)cc1 (stereo unspecified) do in these assays?
TGFb SMAD3 inh: 9.3%; ATXN viability: inactive; HepG2 tox: 0.0%; IL-1B inflam inh: 7.2; ATXN2 expr inh: -6.6%

Results for COc1ccc(OC)c(CNC(=O)c2ccc(-c3nc(CSc4ccccc4)c(C)o3)cc2)c1 ?
TGFb SMAD3 inh: 11.0%; ATXN viability: inactive; HepG2 tox: -4.5%; ATXN2 expr inh: -7.9%

What do the screens show for `Cc1ccc(CN=Cc2[nH]c3ccc(Br)c(Cl)c3c2O)cc1`?
TGFb SMAD3 inh: -7.1%; ATXN viability: inactive; HepG2 tox: 17.8µM*; IL-1B inflam inh: 0.0; ATXN2 expr inh: -21.3%

How did CCc1cccc(C)c1NC(=O)CN1C(=O)C2(SCC(=O)N2c2cc(C)cc(C)c2)c2ccccc21 (stereo unspecified) do in these assays?
TGFb SMAD3 inh: -8.0%; ATXN viability: inactive; HepG2 tox: 0.7%; ATXN2 expr inh: -1.2%

Results for CCOC(=O)c1cccc(NC(=O)CCCn2c(C)c3cnn(-c4ccccc4)c(=O)c3c2C)c1 ?
TGFb SMAD3 inh: inconclusive; ATXN viability: inactive; HepG2 tox: -39.9%; ATXN2 expr inh: 0.0%
